# Assay results as given in PubChem BioAssay.
# “And” between values parts separate entries of the source, which are not always exact repeats. Equal entries are not always repeated. The source made the active and inactive calls. Rule as the data show it: active = inhibition above about 80%; inactive = the rest.
# Test: RCMB18 cell growth, single agent and combined, cisplatin and BGB IC40 combos (AID 1671462);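 also: cells exposed to compound for four days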
# Conditions: RCMB18 medulloblastoma cells, single agent, at 5 µM, stronger effect = higher value
row,Compound,inhibition
1,COc1cc([C@@H]2c3cc4c(cc3[C@@H](O[C@@H]3O[C@@H]5CO[C@@H](c6cccs6)O[C@H]5[C@H](O)[C@H]3O)[C@H]3COC(=O)[C@H]23)OCO4)cc(OC)c1O,28.8% and 46%
2,N=c1ccn2c(n1)O[C@H]1[C@H](O)[C@@H](CO)O[C@H]12,-26.3%
3,COc1cc(NS(C)(=O)=O)ccc1Nc1c2ccccc2nc2ccccc12,29.4% and 2.77%

# Test: CRL1545 cell growth, single agent and combined, cisplatin and BGB IC20 combos (AID 1671464);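 also: cells exposed to compound for 96 hours before readout; 0% = vehicle DMSO and 100% = high DMSO killing control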
# Conditions: CRL1545 osteosarcoma cells, at 0.5 µM, stronger effect = higher value
row,Compound,inhibition
1,COc1cc([C@@H]2c3cc4c(cc3[C@@H](O[C@@H]3O[C@@H]5CO[C@@H](c6cccs6)O[C@H]5[C@H](O)[C@H]3O)[C@H]3COC(=O)[C@H]23)OCO4)cc(OC)c1O,44.9% (inactive) and 71.7% (inactive)
2,N=c1ccn2c(n1)O[C@H]1[C@H](O)[C@@H](CO)O[C@H]12,-32.9% (inactive)
3,COc1cc(NS(C)(=O)=O)ccc1Nc1c2ccccc2nc2ccccc12,24% (inactive) and 17.8% (inactive)

# Same assay, conditions: CRL1545 osteosarcoma cells, measured here: with BGB IC20 combination, at 0.5 µM, stronger effect = higher value
row,Compound,inhibition
1,COc1cc([C@@H]2c3cc4c(cc3[C@@H](O[C@@H]3O[C@@H]5CO[C@@H](c6cccs6)O[C@H]5[C@H](O)[C@H]3O)[C@H]3COC(=O)[C@H]23)OCO4)cc(OC)c1O,41.5% and 64%
2,N=c1ccn2c(n1)O[C@H]1[C@H](O)[C@@H](CO)O[C@H]12,-44.9%
3,COc1cc(NS(C)(=O)=O)ccc1Nc1c2ccccc2nc2ccccc12,24.3% and 13.1%

# Same assay, conditions: CRL1545 osteosarcoma cells, measured here: with cisplatin IC20 combination, at 0.5 µM, stronger effect = higher value
row,Compound,inhibition
1,COc1cc([C@@H]2c3cc4c(cc3[C@@H](O[C@@H]3O[C@@H]5CO[C@@H](c6cccs6)O[C@H]5[C@H](O)[C@H]3O)[C@H]3COC(=O)[C@H]23)OCO4)cc(OC)c1O,45.4% and 75.2%
2,N=c1ccn2c(n1)O[C@H]1[C@H](O)[C@@H](CO)O[C@H]12,-29.7%
3,COc1cc(NS(C)(=O)=O)ccc1Nc1c2ccccc2nc2ccccc12,23.8% and 20.2%

# Same assay, conditions: CRL1545 osteosarcoma cells, single agent, at 0.05 µM, stronger effect = higher value
row,Compound,inhibition
1,COc1cc([C@@H]2c3cc4c(cc3[C@@H](O[C@@H]3O[C@@H]5CO[C@@H](c6cccs6)O[C@H]5[C@H](O)[C@H]3O)[C@H]3COC(=O)[C@H]23)OCO4)cc(OC)c1O,4.76% and 55.4%
2,N=c1ccn2c(n1)O[C@H]1[C@H](O)[C@@H](CO)O[C@H]12,-73.2%
3,COc1cc(NS(C)(=O)=O)ccc1Nc1c2ccccc2nc2ccccc12,42.2% and 26.1%

# Same assay, conditions: CRL1545 osteosarcoma cells, single agent, at 5 µM, stronger effect = higher value
row,Compound,inhibition
1,COc1cc([C@@H]2c3cc4c(cc3[C@@H](O[C@@H]3O[C@@H]5CO[C@@H](c6cccs6)O[C@H]5[C@H](O)[C@H]3O)[C@H]3COC(=O)[C@H]23)OCO4)cc(OC)c1O,98% and 98.8%
2,N=c1ccn2c(n1)O[C@H]1[C@H](O)[C@@H](CO)O[C@H]12,23.2%
3,COc1cc(NS(C)(=O)=O)ccc1Nc1c2ccccc2nc2ccccc12,82.1% and 75.5%
